Reference: PubChem BioAssay (NCATS)

Tests used:
Test in all cases: Confirmatory Screen for Target Class Profiling of Small Molecule Inhibitors of Methyltransferases (AID 1745852); on activity change, negative = inhibition: on the % scale 0 is the no-effect control and ±100 the full control effect
[1] = target: Catechol O-methyltransferase (Homo sapiens) (UniProt P21964); conditions: MTase-Glo luminescence, SAH detection, recombinant enzyme; measured here: COMT max response; stronger effect = lower value
Sequence of Catechol O-methyltransferase (Homo sapiens) (P21964 whole entry, looked up): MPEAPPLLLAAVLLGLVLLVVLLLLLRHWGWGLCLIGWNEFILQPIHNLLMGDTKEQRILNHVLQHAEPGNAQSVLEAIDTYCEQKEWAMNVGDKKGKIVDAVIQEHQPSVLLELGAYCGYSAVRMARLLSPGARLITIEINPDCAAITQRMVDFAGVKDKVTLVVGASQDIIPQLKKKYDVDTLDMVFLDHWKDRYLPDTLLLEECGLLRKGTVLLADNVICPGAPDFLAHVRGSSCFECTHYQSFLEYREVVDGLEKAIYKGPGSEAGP

[2] = target: Guanidinoacetate N-methyltransferase (Homo sapiens) (UniProt Q14353); conditions: MTase-Glo luminescence, SAH detection, recombinant enzyme; activity change, negative = inhibition: at 57.3 µM (top of the series) unless noted
[3] = target: Nicotinamide N-methyltransferase (Homo sapiens) (UniProt P40261); conditions: MTase-Glo luminescence, SAH detection, recombinant enzyme; measured here: NNMT max response; stronger effect = lower value
Sequence of Nicotinamide N-methyltransferase (Homo sapiens) (P40261 whole entry, looked up): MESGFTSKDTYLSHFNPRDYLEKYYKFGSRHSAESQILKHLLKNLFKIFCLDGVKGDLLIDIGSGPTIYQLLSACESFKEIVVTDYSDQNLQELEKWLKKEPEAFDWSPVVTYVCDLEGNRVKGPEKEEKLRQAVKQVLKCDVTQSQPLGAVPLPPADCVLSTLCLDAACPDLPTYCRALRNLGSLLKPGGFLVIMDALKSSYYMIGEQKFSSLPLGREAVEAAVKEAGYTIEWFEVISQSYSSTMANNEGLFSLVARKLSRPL

[4] = target: Phenylethanolamine N-methyltransferase (Homo sapiens) (UniProt P11086); conditions: MTase-Glo luminescence, SAH detection, recombinant enzyme; measured here: PNMT max response; stronger effect = lower value
Sequence of Phenylethanolamine N-methyltransferase (Homo sapiens) (P11086 whole entry, looked up): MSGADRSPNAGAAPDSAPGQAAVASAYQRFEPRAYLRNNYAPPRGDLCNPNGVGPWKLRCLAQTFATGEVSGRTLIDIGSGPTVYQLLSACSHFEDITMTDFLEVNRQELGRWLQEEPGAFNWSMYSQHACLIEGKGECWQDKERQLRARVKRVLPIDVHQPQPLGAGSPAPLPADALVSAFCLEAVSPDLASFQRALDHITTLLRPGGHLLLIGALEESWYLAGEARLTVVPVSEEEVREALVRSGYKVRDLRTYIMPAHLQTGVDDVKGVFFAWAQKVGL

SMILES	activity [1]	activity change, negative = inhibition [2]	activity [3]	activity [4]
CC(C)(O)C1CC=C(C(=O)OC[C@H]2O[C@@H](OC(=O)C3=CCC(C(C)(C)O)CC3)[C@H](O)[C@@H](O)[C@@H]2O)CC1 (some centres not stated)	-62.1%	-9.84% [at 29.8 µM]	-5.04%	-5.85%
COc1cc(/C=C/C(=O)OC[C@H]2O[C@@H](OC3OC=C(C(=O)O)C4C(O)CC(C)(O)C34)[C@H](O)[C@@H](O)[C@@H]2O)cc(OC)c1O (some centres not stated)	-54.7%	-2.09% [at 19.1 µM]	0.931%	-3.81%
CC1=CC(=O)C(=C(C)C)CC2C(C)(O)CCC12O (configuration not stated)	-81.2%	0.373%	2.29%	1.07%
O=C(O)Cn1nnc(-c2ccc(CN(CCCCOc3ccc(CN4CCCC4)cc3)CCc3ccccc3)cc2)n1	-3.03%	0%	-1.13%	0.559%
C=C[C@H]1[C@H](O[C@@H]2O[C@H](CO)[C@@H](O)[C@H](O)[C@H]2O)OC=C(C(=O)OC)[C@H]1CCO	-72.1%	-3.63%	-12.2%	-3.1%
CC1CC(=O)C2=C(O1)OC1(C)CCC3C(C)(C)C4OC4C(=O)C3(C)C1C2 (configuration not stated)	-27.1%	0%	-84.6%	-2.49%
COc1c2c(c(C)c3c1C(=O)OC3)OC1(C)CC(O)C34OC(OC)(CC(O)C3(C)C1C2)OC4(C)C (configuration not stated)	-15%	-2.68% [at 29.8 µM]	-8.14%	-5.39%
CC1OC(OC2C(OC(=O)[C@]34CCC(C)(C)C[C@H]3C3=CCC5[C@@]6(C)CC[C@H](OC7OC(C(=O)O)C(O)C(O)C7O)C(C)(C)C6CC[C@@]5(C)[C@]3(C)CC4O)OC(CO)C2O)C(O)C(O)C1OC1OCC(O)C(O)C1O (some centres not stated)	-87.7%	0% [at 19.1 µM]	-6.05%	-8.02%
